Consider 40 compounds from ChEMBL document CHEMBL4513146, “CO-ADD screening of Karazin Kharkiv National University (Ukraine) compounds”.

Entries with a potency or affinity are not part of this list.

One test deals with Candida albicans. The settings on record: Concentration 32 ug.mL-1; ASSAY_TEST Inhibition of Fungal Growth; detection method Absorption (OD530).
Turning to `CCc1ccc(N(Cc2cccc(C)c2)S(=O)(=O)c2cccn3c(C)nnc23)cc1`, the Inhibition worked out at 4.84%.

With `COc1ccc(N(Cc2cccc(F)c2)S(=O)(=O)c2ccc3nnc(C)n3c2)cc1`, the Inhibition is recorded as 7.1%.

`CCc1ccc(NC(=O)Cn2nc3ccc(SC(C)(C)C)nn3c2=O)cc1`: the Inhibition worked out at 4.19%.

With `COc1ccc(NC(=O)Cn2nc3ccc(-c4ccccc4)nn3c2=O)cc1OC`, the Inhibition turned out to be 3.57%.

In the case of `Cc1nnc2ccc(S(=O)(=O)N(Cc3ccccc3F)c3cc(F)cc(F)c3)cn12`, the Inhibition worked out at 2.54%.

As for `Cc1cccc(NC(=O)CSc2nnc3c(=O)n(-c4ccccc4)ccn23)c1`, the Inhibition is 1.31%.

With `Cc1ccc(NC(=O)Cn2nc3c(N4CCOCC4)nc4ccccc4n3c2=O)cc1C`, the Inhibition is reported as -0.6%.

As to `CCOc1ccccc1NC(=O)Cn1nc2c3cc(-c4ccc(Cl)cc4)nn3ccn2c1=O`, the Inhibition worked out at 2.9%.

Take `CCc1nnc2c(S(=O)(=O)N(Cc3cccc(C)c3)c3cccc(Cl)c3)cccn12`: the Inhibition turned out to be 3.58%.

For the compound `CN(Cc1ccccc1)C(=O)CSc1nnc2c3cc(-c4ccccc4)nn3ccn12`, the Inhibition worked out at 2.03%.

For the compound `Cc1ccc(NC(=O)Cn2nc3ccc(-c4ccc(C)c(C)c4)nn3c2=O)cc1`, the Inhibition is reported as -0.59%.

In the case of `COc1ccc(-c2cc3c4nnc(SCC(=O)Nc5ccc(C)c(F)c5)n4ccn3n2)cc1`, the Inhibition amounted to 19.06%.

In the case of `COC(=O)c1ccc(CN(c2ccc(Cl)cc2)S(=O)(=O)c2ccc3nncn3c2)o1`, the Inhibition was -1.37%.

As for `COc1cc(OC)c(NC(=O)Cn2nc3c(Oc4cccc(C)c4C)nccn3c2=O)cc1Cl`, the Inhibition stood at 0.16%.

For the compound `Cc1cccc(NC(=O)c2ccc3nnc(SCC(=O)Nc4ccc(Br)cc4)n3c2)c1`, the Inhibition is listed as 7.81%.

On to `CC(C)CCn1c(=O)c2ccc(C(=O)NC3CCCCC3)cc2n2c(=S)[nH]nc12`, for which the Inhibition is 2.77%.

As for `COc1cccc(-n2ccn3c(-c4ccc([N+](=O)[O-])cc4)nnc3c2=O)c1`, the Inhibition is 1.66%.

As to `COc1ccc(N2CCN(C(=O)Cn3nc4ccc(-c5ccc(Cl)cc5)nn4c3=O)CC2)cc1`, the Inhibition is 7.77%.

As to `Cn1c(=O)c2sccc2n2c(=O)n(CCOc3ccccc3)nc12`, the Inhibition was -1.1%.

For the compound `CCCN(C)c1nccn2c(=O)n(CC(=O)Nc3cccc(C(F)(F)F)c3)nc12`, the Inhibition is reported as -0.05%.

For `CCc1cccc(NC(=O)Cn2nc3ccc(SC4CCCCC4)nn3c2=O)c1`, the Inhibition stood at 2.91%.

With `COc1ccc(C)cc1NC(=O)Cn1nc2c3cc(-c4ccc(Cl)cc4)nn3ccn2c1=O`, the Inhibition is -1.06%.

As for `Cc1cc(C)cc(Nc2nc(C)cc3nn(CC(=O)Nc4ccc(Cl)cc4)c(=O)n23)c1`, the Inhibition worked out at 5.41%.

Regarding `Cc1ccc(-c2cc3c4nnc(CCC(=O)N5CCN(c6ccccn6)CC5)n4ccn3n2)cc1C`, the Inhibition came to 0.49%.

For the compound `CCc1nnc2c(=O)n(CC(=O)Nc3ccc(C(C)C)cc3)c3ccccc3n12`, the Inhibition is given as -0.82%.

In the case of `COc1ccc(Cl)cc1NC(=O)Cn1nc2ccc(Sc3ccccc3)nn2c1=O`, the Inhibition was 45.02%.

With `CC(C)CCNC(=O)Cn1nc2n(Cc3ccco3)c(=O)c3sccc3n2c1=O`, the Inhibition is 3.16%.

Consider `Cc1ccc(-c2ccc3nn(CC(=O)Nc4ccccc4)c(=O)n3n2)cc1C`, for which the Inhibition is -1.46%.

For `CCOC(=O)c1ccccc1NC(=O)Cn1nc2c(Sc3ccccc3)nccn2c1=O`, the Inhibition is -1.59%.

Consider `O=c1c2nn(Cc3ccccc3Cl)c(=O)n2ccn1-c1ccccc1`, for which the Inhibition stood at 1.76%.

`Cc1ccc(NC(=O)Cn2nc3c(SC4CCCCC4)nccn3c2=O)c(Br)c1`: the Inhibition is recorded as 0.73%.

As for `O=C(Cn1nc2c3sc(N4CCCC4)nc3ncn2c1=O)Nc1ccc(F)c(Cl)c1`, the Inhibition is given as 4.41%.

On to `Cc1cc2nn(CC(=O)Nc3ccc(F)cc3Cl)c(=O)n2c(Nc2ccccc2C)n1`, for which the Inhibition turned out to be 30.65%.

Turning to `COc1ccc(-c2cc3c4nn(CC(=O)NCc5ccc(Cl)cc5)c(=O)n4ccn3n2)cc1`, the Inhibition is listed as 0.12%.

Turning to `CCCCN(C)c1ccc2nnc(CCc3nc(-c4ccc(OCc5ccccc5)cc4)no3)n2n1`, the Inhibition amounted to 9.14%.

Turning to `O=c1c2nnc(SCc3ccccc3)n2ccn1-c1ccc(Br)cc1`, the Inhibition is reported as 5.19%.

Take `CC(C)Cn1c(=O)c2sccc2n2c(=O)n(Cc3cccc(Br)c3)nc12`: the Inhibition is -0.42%.

In the case of `Cc1ccc(-n2ccn3c(SCC(=O)N4CCN(c5ccc(F)cc5)CC4)nnc3c2=O)cc1C`, the Inhibition is reported as 0.36%.

For the compound `CC(C)Sc1ccc2nn(CC(=O)Nc3ccc(Br)cc3F)c(=O)n2n1`, the Inhibition was -0.59%.

`CCOc1ccc(NC(=O)Cn2nc3ccc(-c4ccccc4)nn3c2=O)cc1`: the Inhibition was determined as 4.93%.

The test system of another test is Cryptococcus neoformans. Particulars: Concentration 32 ug.mL-1; ASSAY_TEST Inhibition of Fungal Growth; detection method Resazurin; Absorption (OD600-OD570); plate type 384well; NBS; CORNING #3640.
For `CCc1ccc(N(Cc2cccc(C)c2)S(=O)(=O)c2cccn3c(C)nnc23)cc1`, the Inhibition was -3.55%.

Regarding `COc1ccc(N(Cc2cccc(F)c2)S(=O)(=O)c2ccc3nnc(C)n3c2)cc1`, the Inhibition was -3.46%.

Regarding `CCc1ccc(NC(=O)Cn2nc3ccc(SC(C)(C)C)nn3c2=O)cc1`, the Inhibition is -17.5%.

With `COc1ccc(NC(=O)Cn2nc3ccc(-c4ccccc4)nn3c2=O)cc1OC`, the Inhibition was determined as 0.88%.

As to `Cc1nnc2ccc(S(=O)(=O)N(Cc3ccccc3F)c3cc(F)cc(F)c3)cn12`, the Inhibition is on record as -9.43%.

For the compound `Cc1cccc(NC(=O)CSc2nnc3c(=O)n(-c4ccccc4)ccn23)c1`, the Inhibition is listed as -14.94%.

Consider `Cc1ccc(NC(=O)Cn2nc3c(N4CCOCC4)nc4ccccc4n3c2=O)cc1C`, for which the Inhibition is recorded as -25.03%.

With `CCOc1ccccc1NC(=O)Cn1nc2c3cc(-c4ccc(Cl)cc4)nn3ccn2c1=O`, the Inhibition is listed as -13.93%.

Turning to `CCc1nnc2c(S(=O)(=O)N(Cc3cccc(C)c3)c3cccc(Cl)c3)cccn12`, the Inhibition is -6.66%.

On to `CN(Cc1ccccc1)C(=O)CSc1nnc2c3cc(-c4ccccc4)nn3ccn12`, for which the Inhibition is -6.97%.

For `Cc1ccc(NC(=O)Cn2nc3ccc(-c4ccc(C)c(C)c4)nn3c2=O)cc1`, the Inhibition is given as -13.68%.

Turning to `COc1ccc(-c2cc3c4nnc(SCC(=O)Nc5ccc(C)c(F)c5)n4ccn3n2)cc1`, the Inhibition is -5.86%.

Consider `COC(=O)c1ccc(CN(c2ccc(Cl)cc2)S(=O)(=O)c2ccc3nncn3c2)o1`, for which the Inhibition is on record as -1.27%.

As for `COc1cc(OC)c(NC(=O)Cn2nc3c(Oc4cccc(C)c4C)nccn3c2=O)cc1Cl`, the Inhibition is on record as -9.4%.

As to `Cc1cccc(NC(=O)c2ccc3nnc(SCC(=O)Nc4ccc(Br)cc4)n3c2)c1`, the Inhibition is -6.93%.

Consider `CC(C)CCn1c(=O)c2ccc(C(=O)NC3CCCCC3)cc2n2c(=S)[nH]nc12`, for which the Inhibition is -13.59%.

In the case of `COc1cccc(-n2ccn3c(-c4ccc([N+](=O)[O-])cc4)nnc3c2=O)c1`, the Inhibition was -18.73%.

With `COc1ccc(N2CCN(C(=O)Cn3nc4ccc(-c5ccc(Cl)cc5)nn4c3=O)CC2)cc1`, the Inhibition is recorded as -9.26%.

Turning to `Cn1c(=O)c2sccc2n2c(=O)n(CCOc3ccccc3)nc12`, the Inhibition is given as -29.95%.

Regarding `CCCN(C)c1nccn2c(=O)n(CC(=O)Nc3cccc(C(F)(F)F)c3)nc12`, the Inhibition was -3.78%.

For the compound `CCc1cccc(NC(=O)Cn2nc3ccc(SC4CCCCC4)nn3c2=O)c1`, the Inhibition is -22.11%.

As for `COc1ccc(C)cc1NC(=O)Cn1nc2c3cc(-c4ccc(Cl)cc4)nn3ccn2c1=O`, the Inhibition is reported as -27.09%.

As for `Cc1cc(C)cc(Nc2nc(C)cc3nn(CC(=O)Nc4ccc(Cl)cc4)c(=O)n23)c1`, the Inhibition was -4.1%.

Turning to `Cc1ccc(-c2cc3c4nnc(CCC(=O)N5CCN(c6ccccn6)CC5)n4ccn3n2)cc1C`, the Inhibition was -12.2%.

Take `CCc1nnc2c(=O)n(CC(=O)Nc3ccc(C(C)C)cc3)c3ccccc3n12`: the Inhibition is reported as -28.42%.

Turning to `COc1ccc(Cl)cc1NC(=O)Cn1nc2ccc(Sc3ccccc3)nn2c1=O`, the Inhibition was -15.66%.

As to `CC(C)CCNC(=O)Cn1nc2n(Cc3ccco3)c(=O)c3sccc3n2c1=O`, the Inhibition was -8.69%.

In the case of `Cc1ccc(-c2ccc3nn(CC(=O)Nc4ccccc4)c(=O)n3n2)cc1C`, the Inhibition is recorded as -10.8%.

For the compound `CCOC(=O)c1ccccc1NC(=O)Cn1nc2c(Sc3ccccc3)nccn2c1=O`, the Inhibition is given as -6.53%.

For `O=c1c2nn(Cc3ccccc3Cl)c(=O)n2ccn1-c1ccccc1`, the Inhibition is -8.76%.

`Cc1ccc(NC(=O)Cn2nc3c(SC4CCCCC4)nccn3c2=O)c(Br)c1`: the Inhibition is -7.42%.

With `O=C(Cn1nc2c3sc(N4CCCC4)nc3ncn2c1=O)Nc1ccc(F)c(Cl)c1`, the Inhibition was -11.29%.

Consider `Cc1cc2nn(CC(=O)Nc3ccc(F)cc3Cl)c(=O)n2c(Nc2ccccc2C)n1`, for which the Inhibition is -16.44%.

Turning to `COc1ccc(-c2cc3c4nn(CC(=O)NCc5ccc(Cl)cc5)c(=O)n4ccn3n2)cc1`, the Inhibition is given as -24.2%.

Turning to `CCCCN(C)c1ccc2nnc(CCc3nc(-c4ccc(OCc5ccccc5)cc4)no3)n2n1`, the Inhibition is on record as -39.2%.

`O=c1c2nnc(SCc3ccccc3)n2ccn1-c1ccc(Br)cc1`: the Inhibition is reported as -7.93%.

`CC(C)Cn1c(=O)c2sccc2n2c(=O)n(Cc3cccc(Br)c3)nc12`: the Inhibition is listed as -24.19%.

Take `Cc1ccc(-n2ccn3c(SCC(=O)N4CCN(c5ccc(F)cc5)CC4)nnc3c2=O)cc1C`: the Inhibition is listed as -5.04%.

Consider `CC(C)Sc1ccc2nn(CC(=O)Nc3ccc(Br)cc3F)c(=O)n2n1`, for which the Inhibition is on record as -7.06%.

For the compound `CCOc1ccc(NC(=O)Cn2nc3ccc(-c4ccccc4)nn3c2=O)cc1`, the Inhibition was -6.8%.
